From PubChem BioAssay
Most compounds without a hit are left out; they make up all but 3.2% or so of the library.
Nrf2 activator: activates Nrf2 signaling; Potency, µM (titrated, usually from 46.1 µM), for inactives: at the top dose activation, hits mostly activators; 410,000 compounds, 0.31% hits; AID 624171; AREc32 ARE-luciferase reporter (MCF7-derived line), luminescence, 24 h; also: potency is read from the fitted curve at half-maximal effect; % of control where 0% means no effect; nearly all actives have a fitted effect of over 65% in size
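Nrf2 activation is followed as ARE-luciferase induction in the AREc32 line after one day of compound treatment; luminescence is read with Steady-Glo.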
A549 tox-1: counter-screen for Nrf2 inhibitors: cytotoxicity in A549 cells; A549 ARE-Fluc cells, CellTiter-Fluor viability, 18-24 h; Potency, µM (top dose mostly 46 µM), inactives show at the highest dose activity change, negative = cytotoxicity, usual class: inhibitors; AID 504648; 390,000 compounds, 0.16% hits; also: potency is read from the fitted curve at half-maximal effect; % is scaled to controls: 0 for no effect and ±100 for the full control effect
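A549 ARE-Fluc cells in 5% FBS OPTI-MEM, 5000 cells/well, rested 2 h then exposed to compounds in concentration-response for 18-24 h at 37 °C. Viability by CellTiter-Fluor fluorescence (Ex 405/Em 525) after 30 min; luciferase luminescence (BugLite, 15 min, RT) read afterwards.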
p53 reactivator: re-activators of mutant p53. H1299 p53-A138V BP100-luciferase reporter, luminescence, 24 h. Potency, µM (top dose mostly 92.2 µM), for the others: top-dose activity change, positive = activation, usual class: activators. 320,000 compounds, 0.063% hits. AID 504706; also: potency is read from the fitted curve at half-maximal effect; % of control where 0% means no effect; nearly all actives have a fitted effect of over 45% in size
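H1299 (p53-null), stable ts p53-A138V + BP100-Luc; 1000 cells/well, Opti-MEM/10% FBS; cpd 4 pt, 1:5; 24 h, 37 deg C, 5% CO2; detection reagent 10 min RT; luminescence.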
Nrf2 inh: Nrf2 pathway inhibition. A549 ARE-Fluc reporter, luciferase luminescence, 18-24 h. Potency, µM (highest dose often 46 µM), for the others: at the top dose activity change, negative = inhibition, usual class: inhibitors. 360,000 compounds, 2.1% hits; also: potency is read from the fitted curve at half-maximal effect; % is scaled to controls: 0 for no effect and ±100 for the full control effect; nearly all actives have a fitted effect of over 60% in size
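A549 ARE_Fluc cells, 5000/well, 5% FBS OPTI-MEM; compounds in dose-response, 18-24 h at 37 °C/5% CO2; CellTiter-Fluor viability read (Ex 405/Em 525), then BugLite luciferase luminescence = Nrf2 activity.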
IL-2 act: IL-2 activation. 360,000 compounds, 0.065% hits. IL-2 activation reporter assay, cell-based qHTS; stimulated with anti-CD3/CD4/CD28 beads; in transgenic mouse T cells. activation, % (series mostly up to about 46 µM); in the data active = activation above about 50%; inconclusive = mostly about 30% to 49%; also: 0% is about no effect
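Unstimulated transgenic mouse T cells; 60-min compound exposure; bead-based TCR/CD4/CD28 stimulation; 18 h culture, 37 degrees C; dual fluorescence (EGFP, DsRed) plate cytometry.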
BRCA1 expr up: BRCA1 expression activation. MCF7-BRCA1-FFLuc reporter, luminescence, 48 h; response scale: scaled: vehicle 0%, 10 µM genistein 100%. Potency, µM (doses to about 46.1 µM), for inactives: at the top dose activation, usual class: activators. 380,000 compounds, 1.1% hits. AID 624202; also: potency is read from the fitted curve at half-maximal effect; nearly all actives have a fitted effect of over 80% in size
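Quantitative HTS in MCF7 cells stably reporting BRCA1 expression via firefly luciferase. Compound treatment lasts 48 h at 37 °C in phenol-red free MEM. Activation is expressed relative to genistein at 10 microM and DMSO.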
FLuc enzyme inh: blocks purified firefly luciferase in Nrf2 counterscreen. shares compounds with Nrf2 inh. purified firefly luciferase, luminescence inhibition. 1,400 compounds, 4% hits. Potency, µM (highest dose often 57.5 µM), inactives show top-dose activity change, negative = inhibition, actives largely listed as inhibitors; also: potency is read from the fitted curve at half-maximal effect; % is scaled to controls: 0 for no effect and ±100 for the full control effect; nearly all actives have a fitted effect of over 65% in size
Target sequence (P08659 whole entry, looked up): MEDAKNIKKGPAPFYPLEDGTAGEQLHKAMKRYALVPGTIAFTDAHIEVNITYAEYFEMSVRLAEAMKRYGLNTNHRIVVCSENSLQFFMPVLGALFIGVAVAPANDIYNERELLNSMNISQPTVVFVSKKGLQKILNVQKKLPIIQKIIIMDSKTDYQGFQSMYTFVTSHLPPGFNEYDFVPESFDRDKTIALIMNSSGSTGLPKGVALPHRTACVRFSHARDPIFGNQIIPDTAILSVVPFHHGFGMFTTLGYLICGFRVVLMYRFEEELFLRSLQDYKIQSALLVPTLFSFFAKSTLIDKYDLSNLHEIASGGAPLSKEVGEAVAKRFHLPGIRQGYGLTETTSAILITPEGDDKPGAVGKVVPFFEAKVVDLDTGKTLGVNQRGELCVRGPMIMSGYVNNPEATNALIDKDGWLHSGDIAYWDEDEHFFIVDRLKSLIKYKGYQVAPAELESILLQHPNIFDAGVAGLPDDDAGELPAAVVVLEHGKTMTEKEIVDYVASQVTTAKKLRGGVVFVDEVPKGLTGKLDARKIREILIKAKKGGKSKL
A549 tox-2: counter-screen for Nrf2 inhibitors: cytotoxicity in A549 ARE cells; 1,400 compounds, 2% hits; A549 ARE-Fluc cells, cytotoxicity counterscreen; Potency, µM (doses to about 46.1 µM), for inactives: top-dose activity change, negative = cytotoxicity, most hits filed as inhibitors; shares compounds with Nrf2 inh;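 also: potency is read from the fitted curve at half-maximal effect; cells exposed to compounds for 18 to 24 hours; % is scaled to controls: 0 for no effect and ±100 for the full control effect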
ARE-Fluc inh: reduces Nrf2 ARE reporter signal in A549 cells. shares compounds with Nrf2 inh. A549 ARE-firefly luciferase reporter, luminescence. Potency, µM (series often up to 46.1 µM), inactives show at the top dose activity change, negative = inhibition, usual class: inhibitors. 1,400 compounds, 74% hits; also: potency is read from the fitted curve at half-maximal effect; % is scaled to controls: 0 for no effect and ±100 for the full control effect; nearly all actives have a fitted effect of over 65% in size
Starred values were filed as active, the others as inactive; ? = inconclusive; . = no result shown. Unless noted, calls follow the shape of the dose curve; as a rule, active = well fitted curve in the direction sought with a large enough effect; inconclusive = small, poorly fitted or top-dose-only effect, or another doubt; inactive = no such curve, though single readings can be large; an effect the other way counts as inactive or inconclusive.

SMILES | Nrf2 activator | A549 tox-1 | p53 reactivator | Nrf2 inh | IL-2 act | BRCA1 expr up | FLuc enzyme inh | A549 tox-2 | ARE-Fluc inh
C[C@@H]1C[C@H]2[C@@H]3CCC4=CC(=O)C=C[C@]4(C)[C@@]3(F)[C@@H](O)C[C@]2(C)[C@H]1C(=O)CO | -0.6% | -0.9% | -1.2% | 0.0184µM* | -0.8 | 0.0% | 3.2% | -15.1% | 0.0146µM*
Cc1ccc(NC(=O)CSc2ccccc2)cc1S(=O)(=O)N1CCOCC1 | -0.8% | 0.0% | 1.8% | -6.0% | 0.9 | -8.6% | . | . | .
Cc1cc2nc(-c3ccco3)c(CC(C)(C)C)n2c(C)c1Br | 28.5% | . | . | . | -0.5 | -16.5% | . | . | .
COc1ccc(C(=O)Cn2c(=O)c(-c3cc(C)ccc3NC(C)=O)nc3ccccc32)cc1 | 0.0% | 6.6% | . | 1.2% | . | . | . | . | .
N=c1ccn2c(n1)O[C@H]1[C@H](O)[C@@H](CO)O[C@H]12 | -0.7% | -8.9% | 2.2% | 0.184µM* | -1.0 | -20.0% | 2.2% | -9.4% | 0.092µM*
O=S1(=O)N=C(Oc2cccc(-c3ccccc3)c2)c2ccccc21 | . | 0.7% | . | 25.0% | . | . | . | . | .
Cc1ccc(S(=O)(=O)C2(C(=O)Nc3ccc(Cl)c(C(F)(F)F)c3)CC2)cc1 | 7.7% | 3.9% | . | -15.8% | . | . | . | . | .
CCCOc1ccccc1C1NC(=O)NC(C)=C1C(=O)OCCOC (centres undefined) | -0.6% | -0.9% | -9.6% | 4.0% | 0.8 | 7.3% | . | . | .
Cc1ccc(S(=O)(=O)Nc2cc3c(cc2C)n(C)c(=O)c(=O)n3C)c(C)c1 | 4.6% | -4.9% | . | ? | . | . | . | . | .
COc1ccc(CCNC(=O)C(C)n2nc(C)c3c(C)n(-c4ccc(C)cc4)nc3c2=O)c(OC)c1 (centres undefined) | -0.7% | ? | -4.1% | 5.8µM* | -3.0 | -31.4% | 1.5% | -10.5% | 5.8µM*
Cc1cccc(C)c1NC(=O)/C(C#N)=C/c1cccs1 | 0.3% | 0.6% | -0.5% | -14.5% | -0.5 | 15.9% | . | . | .
C(=C\c1ccc2ccccc2n1)/c1ccccc1 | 16.3% | 0.5% | 0.6% | ? | -0.3 | ? | 2.6% | ? | 7.31µM*
COc1cc(C2C(C(=O)Nc3ccc(C)cc3C)=C(C)Nc3nc(SCc4ccccc4)nn32)cc(OC)c1OC (centres undefined) | -0.4% | 3.1% | . | -2.3% | . | . | . | . | .
Cc1ccc(C(=O)NCc2cccc(C(F)(F)F)c2)cc1S(=O)(=O)N1CCCCC1 | 0.3% | -13.9% | 9.3% | 3.66µM* | 2.0 | -4.3% | -1.7% | -2.0% | ?
NC(=O)c1c(-c2ccc(Cl)cc2Cl)csc1NC(=O)Cc1ccccc1 | 2.2% | -13.6% | 12.7% | 2.59µM* | -5.7 | -37.7% | -18.2% | 1.4% | 5.17µM*
